Laboratory results reported in the supplement of paper PMC12632987.

molecular target: GABARAPL2, P60520; assay: median log2 fold change of GCK-ALFA target abundance (FLAG IP / Myc IP barcode read proportion) (log2 ratio); each designed protein is fused to an ALFA-tag nanobody in HEK293 cells to bring the named protein to FLAG-tagged glucokinase (GCK); Myc marks an untargeted standard; higher = target protein stabilised (more abundant); details: target protein: 3xFLAG-MCP-GCK-ALFA reporter; HEK293 landing pad (RPLP)
Outline: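 Sequencing of reverse-transcribed, amplified circular RNA barcodes from anti-FLAG and anti-Myc immunoprecipitates provided the readout for an ALFA-nanobody-fused binder library recombined into HEK293 landing-pad cells. Those cells were induced with 2 μg mL^−1 doxycycline, transfected with a plasmid expressing a FLAG-tagged target and a Myc-tagged standard, and lysed after 48 h. Target abundance is the per-binder median log2 ratio of FLAG to Myc barcode read proportions. Only barcodes at a proportion of ≥10^−7 in both replicates and binders with ≥3 barcodes per replicate were kept, with a 10^−6 pseudocount added before the two replicates were pooled.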

GABARAPL2, P60520, sequence (P60520 whole entry, the tested form may be a part): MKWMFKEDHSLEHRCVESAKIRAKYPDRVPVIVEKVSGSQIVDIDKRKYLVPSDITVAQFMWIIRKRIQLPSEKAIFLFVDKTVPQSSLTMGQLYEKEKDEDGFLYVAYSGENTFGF

Binder	median log2 fold change
GBRAPL2_0_7229 (protein) IEEEIEEMKKLSIEEAAKRAVELVKEMAESGKYSLEEIAEFVEKAAEVLGEKLKEEKKEEGLDIAAEAADEIRKILSKIDPNLAAYAASEIGSEIMEVIS	-0.0242
GBRAPL2_0_7233 (protein) MEEIVEELKKLSVEEAAEYFVKKVKEMVESGKYSLEEIEELIEKLAEVLGEKLKKNKKEEDLDIAAEAADKVREILLKRDPNLAAFAASEIGAEIMEAWS	0.0153
GBRAPL2_0_7228 (protein) IEEEIEKISKLSIEEAAKAAVELVKEMAESGKYSLEEIEEFVEKAAEVLEKKIKEEKKEESLDIAAETADEVRKILEKIDPNLAAYAASEIGSGIMEAIS	0.048
GBRAPL2_0_7239 (protein) MEELLKELLSLSLEEAKKKIKEKTEEAVKLIRKDPEKGLKYAEELVEVFAEVVVERKNEELEEVVDEATDRLVEEAAKIDPNEAAYLAAIRGSAIAEVEL	0.0745
GBRAPL2_0_7236 (protein) MEELLKRLLSLSLEEAKKEIKELAEKAIKLIKKDPEKGIKYAEELAKVFAEYLEKTKNEELAEVIDEAIDKIVEEVAKVDPNAAAAIASEIGSALYEVES	0.224
GBRAPL2_0_7232 (protein) MEEKIEELKKLSVEEAAKYFVETVKEAVESGKYSLEEIAELIEKMAEVLGEKLKEVKKEEAIDIAAKAADEVRKILSKLDPNLAAYAASEIGAEIMEAWS	0.0832
GBRAPL2_0_7240 (protein) MEALKAELLALSLEEAIARIEALTDEAVALIRADPEAGLAAAEELVEVLAEVVVERKDERLEEAVEAATDRLAAVVAEVDPREAAYLRAIMGSAIAEVES	0.0165
GBRAPL2_0_7237 (protein) MEELLEKLLSLSLEEAKKEIKKLADEVIELLRKDPEKGKEAAEELAEVFSEYLEKTKNEELEEVIDEAIDKIVEEMSKIDPREAAYIDSIFGSAIMEVEG	-0.0207
GBRAPL2_0_7230 (protein) IEERVEEMSKLSIEEAAAYAVEKVREMAESGEYSLEEIEEFVEKAAEVLGKKLKEEKKEEGLDIAAEAAREIREILSKVDPRLAALAESEIGAAIMEAEL	0.138
GBRAPL2_0_7234 (protein) KEELLKELLSLSLEEAKKAIKELAEEVIKLIKEDPEKGIEKAIELAEVFAEYLIERKDEELAKVIDEAIDKIVKEVEKVDPNAAAEIASEIGSAIYEVES	0.244
GBRAPL2_0_7226 (protein) MEETLEKIKKLSIKEAAEYVVEKVEELVKSGKYSLEEIEEIVSALADELGEKLKKENKEEGLDYAAEAADRIREILSKLDPNLAAFAYSEIGSEIMEAES	0.24
GBRAPL2_0_7223 (protein) MEKLKEEMLKLSIEEASKKAVETVKEMVESGKYSLEEIEEKIEAMAEVLGELLKKEKKEEAEEIAIKAADEIRKILEKKDPNLAAFAYSEIGAEIMEARE	0.33
GBRAPL2_0_7238 (protein) AEELLKKLLEASVEEAIAAIKEAAEKAVKEIEKDPEAGLKAAEELAEVFAEVIIERKNEEVIKAVEEAADRIVAAAAKVDPNAAAYIASIIGSALYEYES	0.0105
GBRAPL2_0_7227 (protein) IEEKIKEMSKLSIEEAAKKAVELVKEMAESGKYSLEEIEEFVEAAAEVLGKKIKEEKKEEGLDIADEAARKIREILSKVDPRLAAYAASEIGAAIMEAIS	0.213
GBRAPL2_0_7224 (protein) MEEWIEKLKKLSIEEAAALVVEKIKELVESGKYSLEEIAEIVEKLARVLGEKLKEENKEEGLDLAAKAADEIRKILEKVDPNLAAFADSEIGSEIMEASS	0.136
GBRAPL2_0_7225 (protein) MEEELEKLKKLSIEEAAKYVVEKVKELVESGKYSLEEIADIVEKLARVLGEKLKEENKEEGLDLAAKAADEIRKILSKLDPNLAAYADSEIGAEIMEASS	-0.0692
